Laboratory results reported in ChEMBL document CHEMBL1961873, “Compounds: GSK PKIS; Assays: Nanosyn kinase panel” (2012).

Assays:
[1] = biological target: Serine/threonine-protein kinase MARK2 (Homo sapiens) (UniProt Q7KZI7); settings: at 1 µM
[2] = biological target: PAS domain-containing serine/threonine-protein kinase (Homo sapiens) (UniProt Q96RG2); settings: at 0.1 µM
[3] = biological target: PAS domain-containing serine/threonine-protein kinase (Homo sapiens) (UniProt Q96RG2); settings: at 1 µM
[4] = biological target: Phosphorylase b kinase gamma catalytic chain, skeletal muscle/heart isoform (Homo sapiens) (UniProt Q16816); settings: at 0.1 µM
[5] = biological target: Phosphorylase b kinase gamma catalytic chain, skeletal muscle/heart isoform (Homo sapiens) (UniProt Q16816); settings: at 1 µM
[6] = biological target: T1, Phosphorylase b kinase gamma catalytic chain, liver/testis isoform (Homo sapiens) (UniProt P15735); settings: at 0.1 µM
T1 sequence (whole entry): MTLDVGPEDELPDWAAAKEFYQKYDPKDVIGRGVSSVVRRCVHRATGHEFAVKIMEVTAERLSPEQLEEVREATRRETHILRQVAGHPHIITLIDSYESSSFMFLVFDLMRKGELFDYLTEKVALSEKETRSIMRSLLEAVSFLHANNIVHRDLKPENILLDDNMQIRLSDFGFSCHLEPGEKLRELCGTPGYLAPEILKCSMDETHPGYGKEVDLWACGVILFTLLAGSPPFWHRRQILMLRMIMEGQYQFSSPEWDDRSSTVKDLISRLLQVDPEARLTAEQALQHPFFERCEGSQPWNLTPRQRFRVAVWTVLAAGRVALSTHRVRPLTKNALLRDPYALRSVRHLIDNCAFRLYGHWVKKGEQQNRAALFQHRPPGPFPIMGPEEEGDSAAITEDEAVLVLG

[7] = biological target: T1, Phosphorylase b kinase gamma catalytic chain, liver/testis isoform (Homo sapiens); settings: at 1 µM
[8] = biological target: Serine/threonine-protein kinase pim-1 (Homo sapiens) (UniProt P11309); settings: at 0.1 µM
[9] = biological target: Serine/threonine-protein kinase pim-1 (Homo sapiens) (UniProt P11309); settings: at 1 µM
[10] = biological target: Serine/threonine-protein kinase pim-2 (Homo sapiens) (UniProt Q9P1W9); settings: at 0.1 µM
[11] = biological target: Serine/threonine-protein kinase pim-2 (Homo sapiens) (UniProt Q9P1W9); settings: at 1 µM
[12] = biological target: Serine/threonine-protein kinase pim-3 (Homo sapiens) (UniProt Q86V86); settings: at 0.1 µM
[13] = biological target: Serine/threonine-protein kinase pim-3 (Homo sapiens) (UniProt Q86V86); settings: at 1 µM
[14] = biological target: T2, MAP kinase-activated protein kinase 5 (Homo sapiens) (UniProt Q8IW41); settings: at 0.1 µM
T2 sequence (whole entry): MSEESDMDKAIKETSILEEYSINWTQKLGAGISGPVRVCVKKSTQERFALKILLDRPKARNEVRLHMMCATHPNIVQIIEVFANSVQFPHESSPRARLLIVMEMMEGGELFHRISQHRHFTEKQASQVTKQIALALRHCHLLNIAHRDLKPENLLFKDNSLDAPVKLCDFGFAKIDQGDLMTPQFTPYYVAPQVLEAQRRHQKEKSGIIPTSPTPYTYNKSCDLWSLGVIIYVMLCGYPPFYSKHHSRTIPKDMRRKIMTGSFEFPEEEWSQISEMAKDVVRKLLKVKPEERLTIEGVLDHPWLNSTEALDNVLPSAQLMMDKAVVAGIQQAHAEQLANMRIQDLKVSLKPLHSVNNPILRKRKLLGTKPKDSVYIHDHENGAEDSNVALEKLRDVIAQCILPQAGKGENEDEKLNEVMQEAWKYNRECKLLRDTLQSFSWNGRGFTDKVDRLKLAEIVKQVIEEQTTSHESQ

[15] = biological target: T2, MAP kinase-activated protein kinase 5 (Homo sapiens); settings: at 1 µM
[16] = biological target: Serine/threonine-protein kinase SIK1 (Homo sapiens) (UniProt P57059); settings: at 0.1 µM
[17] = biological target: Serine/threonine-protein kinase SIK1 (Homo sapiens) (UniProt P57059); settings: at 1 µM
[18] = biological target: Serine/threonine-protein kinase SIK2 (Homo sapiens) (UniProt Q9H0K1); settings: at 0.1 µM
[19] = biological target: Serine/threonine-protein kinase SIK2 (Homo sapiens) (UniProt Q9H0K1); settings: at 1 µM
[20] = biological target: T3, Serine/threonine-protein kinase TBK1 (Homo sapiens) (UniProt Q9UHD2); settings: at 0.1 µM;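 note: values are the mean TBK1 inhibition, taken from the GSK PKIS screening data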
T3 sequence (whole entry): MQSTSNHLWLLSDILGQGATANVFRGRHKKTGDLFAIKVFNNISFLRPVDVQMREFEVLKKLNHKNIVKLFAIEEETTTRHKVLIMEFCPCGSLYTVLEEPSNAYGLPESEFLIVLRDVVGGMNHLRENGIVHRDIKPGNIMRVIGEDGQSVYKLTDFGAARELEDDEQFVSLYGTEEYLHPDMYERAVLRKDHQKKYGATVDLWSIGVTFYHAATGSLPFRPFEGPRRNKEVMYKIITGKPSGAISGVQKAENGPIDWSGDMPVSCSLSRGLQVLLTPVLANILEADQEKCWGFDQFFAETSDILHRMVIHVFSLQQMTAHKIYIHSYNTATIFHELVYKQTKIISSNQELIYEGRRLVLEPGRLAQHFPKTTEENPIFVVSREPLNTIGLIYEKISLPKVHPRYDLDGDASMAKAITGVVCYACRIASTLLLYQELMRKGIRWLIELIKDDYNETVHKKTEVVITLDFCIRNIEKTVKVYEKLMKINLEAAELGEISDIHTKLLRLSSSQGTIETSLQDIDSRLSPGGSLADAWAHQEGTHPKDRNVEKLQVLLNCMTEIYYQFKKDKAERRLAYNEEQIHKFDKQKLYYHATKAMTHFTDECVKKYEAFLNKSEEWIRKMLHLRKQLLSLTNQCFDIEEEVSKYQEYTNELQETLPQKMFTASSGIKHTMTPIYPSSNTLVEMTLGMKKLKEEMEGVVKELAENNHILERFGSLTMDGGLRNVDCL

Sequence of Phosphorylase b kinase gamma catalytic chain, skeletal muscle/heart isoform (Homo sapiens) (Q16816 whole entry, looked up, canonical isoform): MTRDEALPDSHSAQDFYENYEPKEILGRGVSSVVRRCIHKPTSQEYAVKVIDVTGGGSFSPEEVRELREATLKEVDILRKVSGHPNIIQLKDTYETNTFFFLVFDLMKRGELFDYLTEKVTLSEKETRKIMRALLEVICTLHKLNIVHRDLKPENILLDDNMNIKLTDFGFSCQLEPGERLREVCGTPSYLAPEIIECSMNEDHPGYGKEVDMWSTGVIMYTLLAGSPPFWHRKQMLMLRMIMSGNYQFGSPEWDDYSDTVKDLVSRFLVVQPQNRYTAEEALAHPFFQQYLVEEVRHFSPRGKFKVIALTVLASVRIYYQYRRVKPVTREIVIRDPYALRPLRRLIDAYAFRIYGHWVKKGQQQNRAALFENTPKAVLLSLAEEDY
Sequence of Serine/threonine-protein kinase SIK1 (Homo sapiens) (P57059 whole entry): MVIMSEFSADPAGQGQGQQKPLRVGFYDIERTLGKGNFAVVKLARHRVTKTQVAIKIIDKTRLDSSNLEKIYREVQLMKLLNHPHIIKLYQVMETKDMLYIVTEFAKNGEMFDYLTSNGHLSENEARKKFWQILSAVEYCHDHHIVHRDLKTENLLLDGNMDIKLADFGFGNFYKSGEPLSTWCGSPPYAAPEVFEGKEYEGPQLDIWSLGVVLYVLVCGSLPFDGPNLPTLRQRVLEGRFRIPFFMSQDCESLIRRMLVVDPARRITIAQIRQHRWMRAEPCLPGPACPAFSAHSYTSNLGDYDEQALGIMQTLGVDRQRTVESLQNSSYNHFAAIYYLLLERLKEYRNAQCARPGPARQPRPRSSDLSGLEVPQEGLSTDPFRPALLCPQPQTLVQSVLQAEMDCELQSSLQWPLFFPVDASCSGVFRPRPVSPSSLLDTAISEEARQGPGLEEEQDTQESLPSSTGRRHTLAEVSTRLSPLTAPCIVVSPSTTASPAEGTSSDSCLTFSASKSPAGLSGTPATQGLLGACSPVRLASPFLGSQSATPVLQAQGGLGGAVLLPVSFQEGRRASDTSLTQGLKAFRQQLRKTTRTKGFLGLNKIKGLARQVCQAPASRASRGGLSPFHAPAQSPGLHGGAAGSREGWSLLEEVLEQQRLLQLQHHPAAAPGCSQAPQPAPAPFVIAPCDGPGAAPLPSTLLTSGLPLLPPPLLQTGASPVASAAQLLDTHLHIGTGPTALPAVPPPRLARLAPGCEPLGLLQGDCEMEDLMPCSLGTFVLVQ
Sequence of PAS domain-containing serine/threonine-protein kinase (Homo sapiens) (Q96RG2 whole entry, the tested form may be a part, canonical isoform): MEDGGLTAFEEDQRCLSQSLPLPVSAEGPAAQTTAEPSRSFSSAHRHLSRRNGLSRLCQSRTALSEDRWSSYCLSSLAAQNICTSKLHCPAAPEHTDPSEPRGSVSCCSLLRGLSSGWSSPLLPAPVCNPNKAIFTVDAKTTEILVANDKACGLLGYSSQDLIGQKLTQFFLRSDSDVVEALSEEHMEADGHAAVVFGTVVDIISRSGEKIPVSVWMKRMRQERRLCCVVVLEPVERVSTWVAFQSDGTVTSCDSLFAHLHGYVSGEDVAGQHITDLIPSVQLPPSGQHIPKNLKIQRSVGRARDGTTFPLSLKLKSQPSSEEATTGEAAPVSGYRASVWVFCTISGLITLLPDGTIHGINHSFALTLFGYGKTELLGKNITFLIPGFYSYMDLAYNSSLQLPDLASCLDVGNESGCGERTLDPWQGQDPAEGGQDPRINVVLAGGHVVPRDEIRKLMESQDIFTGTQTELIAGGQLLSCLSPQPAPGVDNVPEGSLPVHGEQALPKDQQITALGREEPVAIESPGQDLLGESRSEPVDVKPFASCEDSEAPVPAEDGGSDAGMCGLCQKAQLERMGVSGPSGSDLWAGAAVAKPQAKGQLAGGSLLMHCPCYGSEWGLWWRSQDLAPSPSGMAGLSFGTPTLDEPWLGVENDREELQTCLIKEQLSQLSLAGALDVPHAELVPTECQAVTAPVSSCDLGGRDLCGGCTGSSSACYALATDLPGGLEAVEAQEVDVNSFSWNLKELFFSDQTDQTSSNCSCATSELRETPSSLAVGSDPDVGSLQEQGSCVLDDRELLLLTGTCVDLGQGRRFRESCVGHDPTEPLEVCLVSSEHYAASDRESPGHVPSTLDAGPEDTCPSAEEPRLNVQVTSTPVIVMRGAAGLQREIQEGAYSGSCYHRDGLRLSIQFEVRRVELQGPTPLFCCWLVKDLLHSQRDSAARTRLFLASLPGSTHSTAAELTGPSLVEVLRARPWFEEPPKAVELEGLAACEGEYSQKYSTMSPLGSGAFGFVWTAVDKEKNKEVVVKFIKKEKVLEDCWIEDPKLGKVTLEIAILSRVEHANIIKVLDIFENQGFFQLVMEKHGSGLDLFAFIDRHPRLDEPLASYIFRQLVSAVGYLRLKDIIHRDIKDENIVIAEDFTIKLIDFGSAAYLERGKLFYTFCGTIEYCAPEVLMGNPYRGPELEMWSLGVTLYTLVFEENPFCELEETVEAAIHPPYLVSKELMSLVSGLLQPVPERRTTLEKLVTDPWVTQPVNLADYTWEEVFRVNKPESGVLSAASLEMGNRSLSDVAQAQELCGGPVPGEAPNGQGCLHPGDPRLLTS
Sequence of Serine/threonine-protein kinase pim-2 (Homo sapiens) (Q9P1W9 whole entry, looked up): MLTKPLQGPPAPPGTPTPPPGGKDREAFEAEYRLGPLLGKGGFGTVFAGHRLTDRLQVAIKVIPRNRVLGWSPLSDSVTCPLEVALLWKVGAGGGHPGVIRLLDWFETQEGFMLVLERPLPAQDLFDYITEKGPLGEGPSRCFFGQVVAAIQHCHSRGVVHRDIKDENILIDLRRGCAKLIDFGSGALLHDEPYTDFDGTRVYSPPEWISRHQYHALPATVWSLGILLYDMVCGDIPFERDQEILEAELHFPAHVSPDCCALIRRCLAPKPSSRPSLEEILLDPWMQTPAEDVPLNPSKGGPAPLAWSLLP
Sequence of Serine/threonine-protein kinase MARK2 (Homo sapiens) (Q7KZI7 whole entry, the tested form may be a part): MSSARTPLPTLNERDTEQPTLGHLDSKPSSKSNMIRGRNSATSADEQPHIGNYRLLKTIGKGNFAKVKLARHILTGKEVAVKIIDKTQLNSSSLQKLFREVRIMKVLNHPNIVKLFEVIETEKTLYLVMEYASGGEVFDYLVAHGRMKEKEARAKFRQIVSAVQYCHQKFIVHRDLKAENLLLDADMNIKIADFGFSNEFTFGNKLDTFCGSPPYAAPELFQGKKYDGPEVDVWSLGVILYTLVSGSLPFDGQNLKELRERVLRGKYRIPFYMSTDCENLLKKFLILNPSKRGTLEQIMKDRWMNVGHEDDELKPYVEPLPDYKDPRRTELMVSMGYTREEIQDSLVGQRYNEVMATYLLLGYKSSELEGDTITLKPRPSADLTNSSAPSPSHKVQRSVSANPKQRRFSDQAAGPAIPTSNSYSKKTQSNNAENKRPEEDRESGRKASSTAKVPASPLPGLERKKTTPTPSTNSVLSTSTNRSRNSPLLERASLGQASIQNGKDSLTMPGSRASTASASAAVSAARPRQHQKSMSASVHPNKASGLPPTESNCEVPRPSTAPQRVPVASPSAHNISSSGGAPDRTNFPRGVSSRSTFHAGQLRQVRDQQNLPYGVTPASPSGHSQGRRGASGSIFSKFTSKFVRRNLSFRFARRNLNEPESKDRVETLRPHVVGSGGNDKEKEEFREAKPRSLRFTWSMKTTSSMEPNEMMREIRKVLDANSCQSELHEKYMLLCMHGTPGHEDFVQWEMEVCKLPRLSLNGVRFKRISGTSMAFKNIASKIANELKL
Sequence of Serine/threonine-protein kinase SIK2 (Homo sapiens) (Q9H0K1 whole entry, looked up): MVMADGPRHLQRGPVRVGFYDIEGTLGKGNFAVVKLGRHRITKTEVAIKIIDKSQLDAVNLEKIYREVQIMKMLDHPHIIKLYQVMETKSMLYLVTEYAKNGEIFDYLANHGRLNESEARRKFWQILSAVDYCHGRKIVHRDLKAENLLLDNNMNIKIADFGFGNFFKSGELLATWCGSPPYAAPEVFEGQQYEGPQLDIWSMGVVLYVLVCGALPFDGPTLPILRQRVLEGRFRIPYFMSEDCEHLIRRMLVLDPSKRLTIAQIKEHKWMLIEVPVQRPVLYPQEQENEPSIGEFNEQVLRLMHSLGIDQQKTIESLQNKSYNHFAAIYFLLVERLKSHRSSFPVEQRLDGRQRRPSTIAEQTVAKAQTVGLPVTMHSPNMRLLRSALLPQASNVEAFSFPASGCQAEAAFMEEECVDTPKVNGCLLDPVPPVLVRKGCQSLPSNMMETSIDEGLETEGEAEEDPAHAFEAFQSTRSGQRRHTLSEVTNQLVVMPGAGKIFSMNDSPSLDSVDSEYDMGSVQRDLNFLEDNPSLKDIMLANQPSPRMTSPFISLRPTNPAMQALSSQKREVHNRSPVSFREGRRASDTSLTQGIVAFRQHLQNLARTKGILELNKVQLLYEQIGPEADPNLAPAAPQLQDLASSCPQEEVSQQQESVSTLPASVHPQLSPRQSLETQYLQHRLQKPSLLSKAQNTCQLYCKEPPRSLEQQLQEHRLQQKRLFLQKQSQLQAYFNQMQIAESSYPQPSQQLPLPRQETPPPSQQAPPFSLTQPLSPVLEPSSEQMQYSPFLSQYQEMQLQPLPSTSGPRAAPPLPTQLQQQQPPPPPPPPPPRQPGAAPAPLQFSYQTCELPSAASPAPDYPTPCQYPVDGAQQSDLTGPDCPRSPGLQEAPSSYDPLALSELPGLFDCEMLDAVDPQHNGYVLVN

| SMILES | inhibition [1] | inhibition [2] | inhibition [3] | inhibition [4] | inhibition [5] | inhibition [6] | inhibition [7] | inhibition [8] | inhibition [9] | inhibition [10] | inhibition [11] | inhibition [12] | inhibition [13] | inhibition [14] | inhibition [15] | inhibition [16] | inhibition [17] | inhibition [18] | inhibition [19] | inhibition [20] |
| --- | --- | --- | --- | --- | --- | --- | --- | --- | --- | --- | --- | --- | --- | --- | --- | --- | --- | --- | --- | --- |
| COc1ccc2cc(-c3c(-c4ccncc4)nc(-c4ccc(S(C)(=O)=O)cc4C)n3C)ccc2c1 | 1.75% | -0.05% | 2.36% | 5.34% | 5.99% | 5.31% | 5.26% | 2.41% | 2.08% | 0.92% | 4.18% | 4.87% | 3.73% | 1.38% | 2.64% | 5.28% | 9.27% | 3.7% | 10.8% | 2.5% |
| Fc1ccc(-c2ncn(C3CCNCC3)c2-c2ccnc(Oc3ccc(Oc4ccccc4)cc3)n2)cc1 | 4.07% | -2.03% | -0.39% | 0.96% | -5.23% | 5.51% | 6.26% | 0.09% | 0.87% | -0.33% | -0.39% | -1.06% | 0.02% | 1.12% | 1.72% | 7.97% | 12.8% | 6.45% | 10.1% | 2.66% |
| FC(F)(F)c1cccc(Nc2nccc(-c3cnn4nc(-c5ccccc5)ccc34)n2)c1 | 0.61% | 0.34% | 0.28% | 3.06% | 6.39% | 2.99% | 2.77% | 0.96% | -0.68% | 0.77% | 1.06% | -0.15% | -0.3% | 0.76% | 0.4% | -0.41% | 7% | 2.43% | 5.47% | -0.2% |
| Fc1ccc(-c2nc3n(c2-c2ccncc2)CCS3)cc1 | 1.88% | -0.27% | -1.64% | 5.2% | 4.39% | 4.24% | 2.33% | 0.77% | 2.11% | -3.25% | -3.08% | -1.3% | -1.87% | 1.2% | 0.34% | 5% | 13.5% | 1.21% | 7.35% | 2.27% |
| CCN(CC)Cc1ccc(Nc2nccc(-c3cnn4ncccc34)n2)cc1 | 16.2% | -0.55% | -0.46% | 6.04% | 28.2% | 5.93% | 15.3% | 2.49% | 23% | -3.66% | -0.59% | 6.38% | 37.2% | 1.44% | 2.13% | 2.61% | 24.1% | 10.8% | 47.2% | 5.04% |
| O=C1Nc2ccccc2/C1=C/Nc1ccc(-n2cncn2)cc1 | 10.2% | 0.03% | 1.73% | 9.39% | 33.6% | 5.95% | 18.7% | 0.85% | 0.68% | 0.56% | 2.25% | 1.36% | 4.7% | 1.63% | 4.02% | 5.8% | 9.8% | 3.09% | 11.6% | 6.41% |
| COc1cc2ncn(-c3cc(OCCc4ccccc4)c(C(N)=O)s3)c2cc1OC | 2.11% | 0.16% | -0.56% | 3.81% | 2.4% | 1.37% | 0.33% | -0.26% | -0.29% | -0.04% | 0.47% | -1.48% | -2.48% | 0.21% | -0.58% | 3.59% | 9.48% | 1.23% | 3.75% | 0.96% |
